For test [1], the target named is Bile acid receptor (Homo sapiens) (UniProt Q96RI1). Kind of test: OT_FXR_FXRSRC1_0480: Odyssey Thera (OT) 8-hour HEK293T Protein-Complementation Assay for Farnesoid X receptor/SRC-1 Co-activator (AID 2283383). The gist of the method: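 PCA, HEK293T, 8 h compound exposure; FXR–SRC-1 binding reconstitutes split reporter; fluorescence intensity; positive-direction fit vs DMSO.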

Test [2] shares this target. The test can be described thus: OT_FXR_FXRSRC1_1440: Odyssey Thera (OT) 24-hour HEK293T Protein-Complementation Assay for Farnesoid X receptor/SRC-1 Co-activator (AID 2283384). The gist of the method:
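Measures ligand-driven FXR–SRC-1 co-activator recruitment in HEK293T via fragment complementation, fluorescence intensity at 24 h. DMSO served as negative control and baseline for gain-of-signal fitting.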

Test [3] has as its target Retinoic acid receptor RXR-alpha (Homo sapiens) (UniProt P19793). The test can be described thus: OT_NURR1_NURR1RXRa_1440: Odyssey Thera (OT) 24-hour HEK293T Protein Complementation Assay for Nurr1/retinoid X receptor (RXR) (AID 2283386). The procedure, abridged:
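Steps: fragment-tagged Nurr1 and RXRα expressed in HEK293T; compounds added; after 24 h, complemented reporter quantified by fluorescence intensity; signal increase over DMSO fitted as the single endpoint.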

Test [4] addresses Peroxisome proliferator-activated receptor gamma (Homo sapiens) (UniProt P37231). Kind of test: OT_PPARg_PPARgSRC1_0480: Odyssey Thera (OT) 8-hour Protein-Complementation Assay for Peroxisome Proliferator-activated Receptor Gamma / SRC-1 Co-activator (AID 2283387).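 Also: nuclear to cytoplasmic split Venus YFP fluorescence ratio reporting PPARg SRC-1 interaction.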 The gist of the method: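 HEK293T transiently transfected with PPARg and SRC-1 fused to Venus YFP fragments, compounds 8 h at 37C. Fixed, Draq5-stained cells imaged; nuclear/cytoplasmic 488 nm fluorescence ratio over at least 350 cells per image; gain fitted versus DMSO.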

Test [5] shares this target. The test can be described thus: OT_PPARg_PPARgSRC1_1440: Odyssey Thera (OT) 24-hour Protein-Complementation Assay for Peroxisome Proliferator-activated Receptor Gamma/ SRC-1 Co-activator (AID 2283388). The gist of the method: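 Transient HEK293T, YFP fragments 1-158/159-239 (mutant IFP1/IFP2) fused to PPARg/SRC-1; 24 h dosing; fix 4% formaldehyde, Draq5; Opera imaging 488/635 nm; N/C ratio, gain vs DMSO.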

Test [6] in a line: CEETOX_H295R_11DCORT: CeeTox H295R High-throughput Steroidogenesis Assay for 11-Deoxycortisol (11DCORT) (AID 2283432; active = hit-call score of the fitted dose curve at least 0.9, where 1 is the maximum; inactive = score below 0.9). To be noted: actives raise or lower the signal. The gist of the method: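 H295R cells prestimulated 48 h with 10 uM forskolin, then exposed 48 h to chemical in 0.1% DMSO. 11-Deoxycortisol in medium quantified by HPLC-MS/MS after MTBE extraction; bidirectional fit versus DMSO. MTT viability read in same wells.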

Test [7] can be described thus: CEETOX_H295R_OHPREG: CeeTox H295R High-throughput Steroidogenesis Assay for OH-Pregnenolone (OHPREG) (AID 2283434; active = hit-call score of the fitted dose curve at least 0.9, where 1 is the maximum; inactive = score below 0.9). As to conditions: actives raise or lower the signal. The gist of the method:
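Readout: HPLC-MS/MS of 17alpha-hydroxypregnenolone in medium after 48 h chemical exposure of H295R cells pretreated with forskolin. Values fitted bidirectionally relative to DMSO; chemicals reducing viability to 20–70% were retested after 10-fold dilution.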

Test [8] in a line: CEETOX_H295R_OHPROG: CeeTox H295R High-throughput Steroidogenesis Assay for OH-Progesterone (OHPROG) (AID 2283435; active = hit-call score of the fitted dose curve at least 0.9, where 1 is the maximum; inactive = score below 0.9;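 as to AC50: human adrenal H295R cells primed 48 h with 10 µM forskolin; 17alpha-hydroxyprogesterone secreted into medium measured by HPLC-MS/MS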). As to conditions: actives raise or lower the signal. The gist of the method:
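Steps: seed H295R cells and adhere overnight; stimulate with 10 uM forskolin for 48 h; replace with chemical-containing medium (0.1% DMSO) for 48 h; extract medium with MTBE; quantify 17alpha-hydroxyprogesterone by reverse-phase C18 HPLC-MS/MS against a 7-point curve.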

Test [9] is described as follows: CEETOX_H295R_CORTIC: CeeTox H295R High-throughput Steroidogenesis Assay for Corticosterone (CORTIC) (AID 2283437; active = hit-call score of the fitted dose curve at least 0.9, where 1 is the maximum; inactive = score below 0.9;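 also: corticosterone secreted into medium quantified by mass spectrometry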). As to conditions: actives raise or lower the signal. The procedure, abridged:
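Steps: seed H295R, adhere overnight; 10 uM forskolin 48 h; replace with chemical (0.1% DMSO) 48 h; extract medium with MTBE; quantify corticosterone by HPLC-MS/MS; score bidirectionally vs DMSO.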

Test [10] can be described thus: CEETOX_H295R_CORTISOL: CeeTox H295R High-throughput Steroidogenesis Assay for Cortisol (AID 2283438; active = hit-call score of the fitted dose curve at least 0.9, where 1 is the maximum; inactive = score below 0.9). As to conditions: actives raise or lower the signal. The gist of the method:
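Cortisol synthesis by H295R cells is measured 48 h after chemical dosing, following a 48 h stimulation with 10 uM forskolin. Hormone is extracted and quantified by HPLC-MS/MS, and activity is fitted bidirectionally against the DMSO control.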

Test [11] is described as follows: CEETOX_H295R_DOC: CeeTox H295R High-throughput Steroidogenesis Assay for DOC (AID 2283439; active = hit-call score of the fitted dose curve at least 0.9, where 1 is the maximum; inactive = score below 0.9). As to conditions: actives raise or lower the signal. The procedure, abridged:
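Steps: seed H295R, adhere overnight; 10 uM forskolin 48 h; replace with chemical medium (0.1% DMSO) 48 h; collect medium, MTBE extraction, HPLC-MS/MS for DOC. Viability then checked by MTT; cytotoxic chemicals diluted until viability ≥70%.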

Test [12] is described as follows: CEETOX_H295R_ESTRADIOL: CeeTox H295R High-throughput Steroidogenesis Assay for Estradiol (AID 2283440; active = hit-call score of the fitted dose curve at least 0.9, where 1 is the maximum; inactive = score below 0.9;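 also: estradiol secreted into medium quantified by LC-MS/MS after dansyl derivatisation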). As to conditions: actives raise or lower the signal. The gist of the method:
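Following OECD 456 with minor changes, H295R cells received 10 uM forskolin for 48 h and then test chemical for 48 h. Hormone output was read by HPLC-MS/MS, with cytotoxic concentrations diluted until MTT viability reached ≥70%.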

Test [13] can be described thus: CEETOX_H295R_ESTRONE: CeeTox H295R High-throughput Steroidogenesis Assay for Estrone (AID 2283441; active = hit-call score of the fitted dose curve at least 0.9, where 1 is the maximum; inactive = score below 0.9). To be noted: actives raise or lower the signal. The gist of the method:
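Estrone secreted into medium quantified by LC-MS/MS after dansyl chloride derivatization, following 48 h chemical exposure (0.1% DMSO final) of forskolin-prestimulated (10 uM, 48 h) H295R cells; gain or loss fitted against DMSO; MTT viability in same wells.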

Test [14] can be described thus: CEETOX_H295R_PROG: CeeTox H295R High-throughput Steroidogenesis Assay for Progesterone (PROG) (AID 2283442; active = hit-call score of the fitted dose curve at least 0.9, where 1 is the maximum; inactive = score below 0.9;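 as to AC50: human H295R adrenal cells primed with 10 µM forskolin before dosing; progesterone secreted into medium by H295R cells measured by HPLC-MS/MS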). To be noted: actives raise or lower the signal. The procedure, abridged:
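Adrenal H295R line, forskolin-stimulated (10 uM, 48 h) before dosing. 48 h exposure, 0.1% DMSO vehicle. Secreted progesterone by reverse-phase HPLC with ESI+ MS/MS quantification; DMSO-normalised bidirectional curve fit.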

Read-out in test [15]: Tumor necrosis factor receptor superfamily member 6 (Homo sapiens) (UniProt P25445)
The test can be described thus: LTEA_HepaRG_FAS: Life Technologies and Expression Analysis (LTEA) Assay for Fas cell surface death receptor (FAS) using HepaRG (AID 2283447; active = hit-call score of the fitted dose curve at least 0.9, where 1 is the maximum; inactive = score below 0.9). As to conditions: mRNA level, 48 h; actives raise or lower the signal. The procedure, abridged:
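Differentiated human HepaRG cells, pre-cultured 48 h, were exposed in duplicate for 48 h to 8-point half-log concentrations (top 100 uM, 0.5% DMSO) in serum-free induction medium; FAS mRNA measured by qRT-PCR, normalized to ACTB/GAPDH/POLR2A, bidirectional fit versus DMSO.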

Read-out in test [16]: Fatty acid synthase (Homo sapiens) (UniProt P49327)
Kind of test: LTEA_HepaRG_FASN: Life Technologies and Expression Analysis (LTEA) Assay for Fatty Acid Synthase (FASN) using HepaRG (AID 2283448; active = hit-call score of the fitted dose curve at least 0.9, where 1 is the maximum; inactive = score below 0.9). As to conditions: mRNA level, 48 h; actives raise or lower the signal. The gist of the method:
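Cells were plated, cultured 48 h, switched to serum-free induction medium, then dosed in duplicate (max 100 uM, half-log dilutions, 0.5% DMSO) for 48 h. RNA was then isolated and FASN quantified by qRT-PCR.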

Read-out in test [17]: Cyclin D2 (CCND2), CCND2 (gene 894)
The test can be described thus: LTEA_HepaRG_CCND2: Life Technologies and Expression Analysis (LTEA) Assay for Cyclin D2 (CCND2) using HepaRG (AID 2283449; active = hit-call score of the fitted dose curve at least 0.9, where 1 is the maximum; inactive = score below 0.9;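 also: CCND2 transcript measured by TaqMan qRT-PCR and normalised to three housekeeping genes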). To be noted: mRNA level, 48 h; actives raise or lower the signal. The procedure, abridged:
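In this HepaRG study, an eight-point concentration series (max 100 uM, 0.5% DMSO) is applied for 48 h. CCND2 mRNA change is derived by qRT-PCR normalised to ACTB, GAPDH and POLR2A.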

Read-out in test [18]: Cyclin Dependent Kinase Inhibitor 1A (CDKN1A), CDKN1A (gene 1026)
Kind of test: LTEA_HepaRG_CDKN1A: Life Technologies and Expression Analysis (LTEA) Assay for Cyclin Dependent Kinase Inhibitor 1A (CDKN1A) using HepaRG (AID 2283450; active = hit-call score of the fitted dose curve at least 0.9, where 1 is the maximum; inactive = score below 0.9). As to conditions: mRNA level, 48 h; actives raise or lower the signal. The procedure, abridged:
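Cryopreserved HepaRG cells were plated and cultured 48 h, then switched to serum-free induction medium. Chemicals (eight half-log concentrations, top 100 uM, 0.5% DMSO) were applied for 48 h. Lysates underwent qRT-PCR for CDKN1A with housekeeping normalization.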

The target in test [19] is Retinoic acid receptor RXR-alpha (Homo sapiens) (UniProt P19793). The test can be described thus: OT_NURR1_NURR1RXRa_0480: Odyssey Thera (OT) 8-hour HEK293T Protein Complementation Assay for Nurr1/retinoid X receptor (RXR) (AID 2283385). The procedure, abridged:
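Interaction of bait and prey reconstitutes a functional reporter, whose fluorescence was measured in HEK293T cells dosed with compound for 8 hours. Signal gain relative to DMSO defined the single endpoint.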

“And” between values parts separate entries of the source, which are not always exact repeats. Equal values may be shown once. Records with an inconclusive call do not appear. Some compounds were tested as several samples or in several runs, with calls that do not always agree. The source made the active and inactive calls. The calls were made as follows, unless noted: active = hit-call score of the fitted dose curve at least 0.9, where 1 is the maximum; inconclusive = response in the unintended direction; inactive = score below 0.9.

Sequence of Bile acid receptor (Homo sapiens) (Q96RI1 whole entry, looked up): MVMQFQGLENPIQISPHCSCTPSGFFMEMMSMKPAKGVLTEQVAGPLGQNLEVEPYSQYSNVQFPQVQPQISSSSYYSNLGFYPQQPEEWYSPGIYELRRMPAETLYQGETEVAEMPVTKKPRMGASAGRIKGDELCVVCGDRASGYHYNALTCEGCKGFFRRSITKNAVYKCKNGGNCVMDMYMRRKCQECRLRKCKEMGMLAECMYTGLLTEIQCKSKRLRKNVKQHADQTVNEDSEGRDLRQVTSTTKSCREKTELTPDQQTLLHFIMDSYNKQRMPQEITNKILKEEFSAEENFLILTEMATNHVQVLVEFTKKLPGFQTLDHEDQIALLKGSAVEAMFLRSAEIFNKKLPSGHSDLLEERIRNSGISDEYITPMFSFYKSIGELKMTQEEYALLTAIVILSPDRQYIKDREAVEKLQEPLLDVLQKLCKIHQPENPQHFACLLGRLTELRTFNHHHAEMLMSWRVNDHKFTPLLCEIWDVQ
Sequence of Retinoic acid receptor RXR-alpha (Homo sapiens) (P19793 whole entry, looked up, the tested form may be a part): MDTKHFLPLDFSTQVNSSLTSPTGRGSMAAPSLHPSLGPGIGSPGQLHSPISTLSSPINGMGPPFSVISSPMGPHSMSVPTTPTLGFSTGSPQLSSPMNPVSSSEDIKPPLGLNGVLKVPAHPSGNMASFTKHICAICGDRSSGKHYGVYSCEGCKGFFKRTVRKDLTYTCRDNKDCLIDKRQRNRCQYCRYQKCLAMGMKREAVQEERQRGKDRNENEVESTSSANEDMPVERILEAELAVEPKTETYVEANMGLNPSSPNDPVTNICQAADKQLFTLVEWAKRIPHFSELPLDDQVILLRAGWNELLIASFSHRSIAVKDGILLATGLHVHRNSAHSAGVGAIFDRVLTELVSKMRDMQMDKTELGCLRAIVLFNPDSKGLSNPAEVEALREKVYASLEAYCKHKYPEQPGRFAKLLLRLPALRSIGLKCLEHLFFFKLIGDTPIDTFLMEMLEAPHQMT
Sequence of Peroxisome proliferator-activated receptor gamma (Homo sapiens) (P37231 whole entry, looked up, the tested form may be a part): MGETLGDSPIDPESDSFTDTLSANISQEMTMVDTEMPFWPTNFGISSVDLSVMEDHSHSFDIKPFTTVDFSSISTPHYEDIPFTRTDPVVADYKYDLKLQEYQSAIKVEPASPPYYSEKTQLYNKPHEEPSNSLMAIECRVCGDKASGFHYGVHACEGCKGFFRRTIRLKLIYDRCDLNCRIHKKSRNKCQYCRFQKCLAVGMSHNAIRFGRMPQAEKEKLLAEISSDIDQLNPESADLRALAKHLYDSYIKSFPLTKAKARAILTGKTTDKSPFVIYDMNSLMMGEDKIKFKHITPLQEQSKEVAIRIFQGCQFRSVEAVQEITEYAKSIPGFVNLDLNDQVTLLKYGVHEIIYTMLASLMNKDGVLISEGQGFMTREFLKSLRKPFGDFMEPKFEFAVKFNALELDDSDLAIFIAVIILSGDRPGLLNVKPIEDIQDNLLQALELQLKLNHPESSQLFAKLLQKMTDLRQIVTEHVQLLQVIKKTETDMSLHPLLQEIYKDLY
Sequence of Fatty acid synthase (Homo sapiens) (P49327 whole entry, looked up): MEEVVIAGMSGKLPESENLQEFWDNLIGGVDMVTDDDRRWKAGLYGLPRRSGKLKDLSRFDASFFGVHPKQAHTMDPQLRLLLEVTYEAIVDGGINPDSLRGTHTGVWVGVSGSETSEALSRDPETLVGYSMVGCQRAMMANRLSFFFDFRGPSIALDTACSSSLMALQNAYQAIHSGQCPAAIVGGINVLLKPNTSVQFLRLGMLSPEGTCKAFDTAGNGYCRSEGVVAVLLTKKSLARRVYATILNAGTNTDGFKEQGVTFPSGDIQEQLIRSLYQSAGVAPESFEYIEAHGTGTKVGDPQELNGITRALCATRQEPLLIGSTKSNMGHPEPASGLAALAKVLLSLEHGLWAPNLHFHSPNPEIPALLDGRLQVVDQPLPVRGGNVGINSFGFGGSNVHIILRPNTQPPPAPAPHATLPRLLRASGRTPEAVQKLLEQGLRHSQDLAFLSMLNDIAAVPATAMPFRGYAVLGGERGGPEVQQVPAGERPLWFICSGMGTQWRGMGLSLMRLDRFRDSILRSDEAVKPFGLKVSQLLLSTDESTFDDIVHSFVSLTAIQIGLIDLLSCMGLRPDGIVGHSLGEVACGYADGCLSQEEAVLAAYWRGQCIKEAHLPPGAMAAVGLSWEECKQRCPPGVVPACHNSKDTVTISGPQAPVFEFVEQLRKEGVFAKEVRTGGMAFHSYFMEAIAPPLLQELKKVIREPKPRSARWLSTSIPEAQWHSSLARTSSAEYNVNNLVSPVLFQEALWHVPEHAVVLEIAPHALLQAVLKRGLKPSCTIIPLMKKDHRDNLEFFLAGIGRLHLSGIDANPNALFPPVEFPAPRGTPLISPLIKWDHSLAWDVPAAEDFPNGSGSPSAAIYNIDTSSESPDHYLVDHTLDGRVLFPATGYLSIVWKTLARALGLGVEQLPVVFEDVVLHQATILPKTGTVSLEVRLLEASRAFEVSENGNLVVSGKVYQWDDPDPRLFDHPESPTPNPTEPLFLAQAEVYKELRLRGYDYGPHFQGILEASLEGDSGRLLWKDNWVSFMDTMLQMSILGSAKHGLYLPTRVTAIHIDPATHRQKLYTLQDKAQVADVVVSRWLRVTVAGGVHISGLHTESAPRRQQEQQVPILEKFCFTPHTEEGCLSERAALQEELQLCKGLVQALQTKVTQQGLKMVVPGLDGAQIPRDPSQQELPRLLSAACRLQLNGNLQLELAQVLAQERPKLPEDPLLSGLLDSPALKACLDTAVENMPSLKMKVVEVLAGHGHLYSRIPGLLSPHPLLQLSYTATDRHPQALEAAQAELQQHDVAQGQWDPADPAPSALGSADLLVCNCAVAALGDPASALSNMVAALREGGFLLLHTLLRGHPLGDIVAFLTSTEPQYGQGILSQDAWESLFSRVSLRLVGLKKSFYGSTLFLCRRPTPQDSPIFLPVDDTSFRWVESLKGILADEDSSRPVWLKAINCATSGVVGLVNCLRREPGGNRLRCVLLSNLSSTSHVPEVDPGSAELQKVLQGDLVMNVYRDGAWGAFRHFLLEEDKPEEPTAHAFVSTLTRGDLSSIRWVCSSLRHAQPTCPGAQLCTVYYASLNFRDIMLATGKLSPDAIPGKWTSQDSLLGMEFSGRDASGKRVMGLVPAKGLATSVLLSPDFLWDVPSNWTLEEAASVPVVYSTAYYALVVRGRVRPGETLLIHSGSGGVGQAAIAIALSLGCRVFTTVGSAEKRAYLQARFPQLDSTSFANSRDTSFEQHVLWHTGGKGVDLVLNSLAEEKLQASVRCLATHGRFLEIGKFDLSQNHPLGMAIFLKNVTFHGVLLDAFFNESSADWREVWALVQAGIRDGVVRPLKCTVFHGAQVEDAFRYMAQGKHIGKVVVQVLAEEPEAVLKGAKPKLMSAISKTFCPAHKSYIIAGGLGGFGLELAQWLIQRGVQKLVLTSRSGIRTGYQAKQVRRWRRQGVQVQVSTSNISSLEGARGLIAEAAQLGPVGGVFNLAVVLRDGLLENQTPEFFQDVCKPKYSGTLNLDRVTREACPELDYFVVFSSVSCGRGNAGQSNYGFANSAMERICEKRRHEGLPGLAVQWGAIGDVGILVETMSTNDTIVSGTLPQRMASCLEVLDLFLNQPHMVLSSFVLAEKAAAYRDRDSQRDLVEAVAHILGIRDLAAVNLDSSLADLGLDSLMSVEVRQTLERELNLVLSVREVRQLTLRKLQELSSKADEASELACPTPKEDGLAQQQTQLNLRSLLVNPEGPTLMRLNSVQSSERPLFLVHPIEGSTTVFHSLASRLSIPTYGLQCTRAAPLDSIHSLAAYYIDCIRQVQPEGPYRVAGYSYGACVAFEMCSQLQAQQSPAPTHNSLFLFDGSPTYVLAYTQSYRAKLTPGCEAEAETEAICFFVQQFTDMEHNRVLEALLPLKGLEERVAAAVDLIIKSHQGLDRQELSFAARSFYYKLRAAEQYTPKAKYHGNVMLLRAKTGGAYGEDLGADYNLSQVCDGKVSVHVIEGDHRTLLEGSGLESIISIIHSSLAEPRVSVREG

Broadly, the AC50 is the midpoint of the concentration-response curve, whichever way the signal moves. `CCCCCCCCCCCCCCCS(=O)(=O)Oc1ccccc1`: the compound was classed as inactive in test [1], in test [2], in test [3], in test [4], in test [5] and in test [6]. Further, the result in test [9], in test [10], in [12], in test [13], in [15] and in test [16] was inactive. Further, the compound was classed as inactive in test [17] and in test [18]. Moreover, the AC50 in test [7] is 5.88 µM (active); in [8], 5.48 µM (active); in test [11], 3.8 µM (active); in test [14] it was 4.08 µM (active).
On to `NC(=O)N(O)[C@@H]1C=C[C@H](Oc2cccc(Oc3ccc(F)cc3)c2)C1`, for which the result in [1], in test [19], in [3], in test [4], in [5] and in [6] was inactive. Moreover, the compound was called inactive in test [7], in test [8], in test [9], in [11], in test [14] and in [17]. Also, the AC50 is 12.8 µM (active) in test [2], 92.2 µM (active) in test [19], 67.2 µM (active) in [15] and 33 µM (active) in test [18].
`CCc1nn(C2CCCCC2)c2cc(C3(C#N)CCC(C(=O)O)CC3)ccc12` (stereo not given): the half-maximal activity concentration (AC50) in test [1] was 23.6 µM (active); in test [2], 41.3 µM (active); in test [19] it was 76.9 µM (active); in test [3] it was 79.7 µM (active) and 73.6 µM (active); in test [15], 31.1 µM (active); in test [18], 73.2 µM (active). Besides, the outcome in test [19], in test [4], in [5], in test [6], in test [7] and in [8] was inactive. Further, the call in [9], in test [10], in [11], in test [12], in test [13] and in test [14] was inactive. In addition, the compound was called inactive in [17].
As for `CCCCCCCCCCCCc1ccccc1S(=O)(=O)O`, the half-maximal activity concentration (AC50) in [1] was 92.9 µM (active); in test [19], 76 µM (active) and 80.5 µM (active); in test [15] it was 50 µM (active). Besides, the call in [2], in test [3], in test [4], in test [5], in test [17] and in [18] was inactive.
As for `CC(=O)NC1(c2cccc(F)c2)CCN(CC[C@@]2(c3ccc(Cl)c(Cl)c3)CN(c3ccccc3)C(=O)CO2)CC1`, the concentration at half-maximal activity (AC50) is 9.52 µM (active) in test [1], 9.83 µM (active) in test [2] and 71.9 µM (active) in test [15]. For the same compound, the call in test [3], in test [4], in [5], in test [17] and in test [18] was inactive.
`Oc1cc2ccccc2c2ccccc12`: the outcome in test [19], in test [4], in test [5], in test [15], in test [16] and in [18] was inactive.
With `CC[C@H](C)[C@@H](C(=O)O)n1sc2ccccc2c1=O`, the result in test [1], in test [19], in test [3], in [4], in test [5] and in test [15] was inactive. Besides, the outcome in [16], in test [17] and in test [18] was inactive.

These data come from PubChem BioAssay (EPA / NIEHS).
